Screening data deposited in PubChem by National Center for Advancing Translational Sciences (NCATS).
Compounds with a hit are over-represented: about 7.6% of the library has one in this group of screens.
p53 reactivation = qHTS assay for re-activators of p53 using a Luc reporter; H1299 p53-A138V BP100-luciferase reporter, luminescence, 24 h; Potency, µM (top dose mostly 92.2 µM), inactives show at the top dose activity change, positive = activation, actives largely listed as activators; hit rate 0.063% among 320,000; AID 504706, 2011; further: potency means the concentration at half of the fitted maximal effect; % of control where 0% means no effect; nearly all actives have a fitted effect of over 45% in size
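H1299 (p53-null), stable ts p53-A138V + BP100-Luc; 1000 cells/well, Opti-MEM/10% FBS; cpd 4 pt, 1:5; 24 h, 37 deg C, 5% CO2; detection reagent 10 min RT; luminescence.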
BRCA1 expr act = qHTS Assay to Identify Small Molecule Activators of BRCA1 Expression. MCF7-BRCA1-FFLuc reporter, luminescence, 48 h; response scale: scaled: vehicle 0%, 10 µM genistein 100%. Potency, µM (series often up to 46.1 µM), for the others: at the highest dose activation, hits mostly activators. hit rate 1.1% among 380,000. AID 624202, 2012; further: potency means the concentration at half of the fitted maximal effect; nearly all actives have a fitted effect of over 80% in size
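48 h compound treatment of MCF7-BRCA1-FFLuc cells (phenol-red free MEM, 37 °C), then 15 min with luciferase substrate and luminescence imaging.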
ELG1 DNA repair = qHTS screen for small molecules that inhibit ELG1-dependent DNA repair in human embryonic kidney (HEK293T) cells expressing luciferase-tagged ELG1. Potency, µM (doses to about 46.1 µM), without a hit: top-dose activity change, negative = inhibition, usual class: inhibitors. HEK293T ELG1-luciferase reporter, luminescence, 16 h; DNA damage induced by 5-fluorouridine. hit rate 2.3% among 330,000; further: potency means the concentration at half of the fitted maximal effect; on the % scale 0 is the no-effect control and ±100 the full control effect; nearly all actives have a fitted effect of over 55% in size
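5-Fluorouridine DNA damage + compound/DMSO, 2,000 cells/well, 16 h, 37 °C/5% CO2. ONE-Glo, 30 min RT, luminescence. Readout = decrease in reporter signal.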
RORg inh = qHTS for inhibitors of ROR gamma transcriptional activity; Nuclear receptor ROR-gamma (Mus musculus), P51450; Drosophila S2 Gal4-RORgamma UAS-luciferase reporter, 20 h; Potency, µM (doses to about 53.6 µM), without a hit: at the top dose activity change, negative = inhibition, usual class: inhibitors; hit rate 5.4% among 310,000; further: potency means the concentration at half of the fitted maximal effect; on the % scale 0 is the no-effect control and ±100 the full control effect; nearly all actives have a fitted effect of over 60% in size
Target sequence (P51450 whole entry, looked up, the tested form may be a part): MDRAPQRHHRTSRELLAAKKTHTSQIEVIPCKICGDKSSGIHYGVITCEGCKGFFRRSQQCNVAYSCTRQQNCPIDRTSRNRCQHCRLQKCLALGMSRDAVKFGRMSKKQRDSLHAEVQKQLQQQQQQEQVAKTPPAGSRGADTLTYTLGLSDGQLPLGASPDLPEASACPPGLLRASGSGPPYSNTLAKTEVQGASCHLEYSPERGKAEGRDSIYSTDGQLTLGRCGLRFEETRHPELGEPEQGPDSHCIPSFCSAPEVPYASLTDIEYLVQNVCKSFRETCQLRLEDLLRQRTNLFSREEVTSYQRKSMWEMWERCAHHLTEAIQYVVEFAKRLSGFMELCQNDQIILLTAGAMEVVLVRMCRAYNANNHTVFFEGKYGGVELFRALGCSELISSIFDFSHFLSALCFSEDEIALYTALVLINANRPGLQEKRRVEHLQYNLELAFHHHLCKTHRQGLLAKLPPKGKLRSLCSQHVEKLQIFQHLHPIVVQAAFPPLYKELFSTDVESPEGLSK
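Stably transfected Drosophila Schneider cells are the test system, with ROR gamma fused to Gal4 and luciferase under UAS control; luminescence is read after 20 hr of 700 uM copper sulfate induction at ambient temperature.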
Giardia kill = Small Molecules that selectively kill Giardia lamblia: qHTS. Giardia lamblia trophozoite viability. activity change, % at 7.66 µM, hits read low. hit rate 0.15% among 340,000. AID 540267, 2011; in the data active means activity change below about -80%; inconclusive means between about -30% and that limit;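 further: parasites exposed to compound for two days anaerobically before the ATP read; on the % scale 0 is the no-effect control and ±100 the full control effect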
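ATP-content bioluminescence gauges trophozoite survival. Cells (100/well) receive compound and incubate anaerobically for 48 hrs at 37 deg C; detection reagent follows for 15-30 min at room temperature.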
VP16 counter = VP16 counterscreen qHTS for inhibitors of ROR gamma transcriptional activity. Drosophila S2 Gal4-VP16 UAS-luciferase, luminescence, 20 h. Potency, µM (doses to about 53.6 µM), for inactives: at the highest dose activity, negative = inhibition, hits mostly inhibitors. hit rate 3.5% among 310,000;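 further: Gal4-VP16 expression switched on by copper sulfate through the metallothionein promoter; potency means the concentration at half of the fitted maximal effect; on the % scale 0 is the no-effect control and ±100 the full control effect; nearly all actives have a fitted effect of over 50% in size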
* hit, by the source's call; ? = inconclusive; . = no result shown; [ ] = another dose, or the depositor's remark. Unless noted, the call rests on the fitted dose curve; in most records, active means well fitted curve in the direction sought with a large enough effect; inconclusive means small, poorly fitted or top-dose-only effect, or another doubt; inactive means no such curve, though single readings can be large; an effect the other way counts as inactive or inconclusive.

SMILES	p53 reactivation	BRCA1 expr act	ELG1 DNA repair	RORg inh	Giardia kill	VP16 counter
CC(SC1=NCCS1)C(=O)Nc1nnc(-c2ccc(Br)cc2)s1 (configuration not stated)	12.9%	?	?	8.91µM*	31.3	10µM*
CCN1CCN(c2ccc(NC(=O)c3ccc(C#N)cc3F)cc2Cl)CC1	6.4%	-2.1%	6.4%	-0.3%	9.3	0.2%[10 µM]
Cn1c(SCc2ccccc2)nnc1-c1ccc2c(c1)OCO2	?	6.31µM*	?	?	1.4	-5.0%
COc1ccc2[nH]c(=O)c(CN(Cc3ccco3)C(c3nnnn3Cc3ccccc3)C(C)C)cc2c1 (configuration not stated)	-2.1%	-79.2%	?	?	60.4	-13.2%
Cc1ncc([N+](=O)[O-])n1CCOC(=O)NC(NCc1cccnc1)C(Cl)(Cl)Cl (configuration not stated)	-7.7%	-3.4%	-0.6%	?	-92.2*	11.8%
Cn1cc(-c2nnnn2-c2ccc(Cl)cc2)c(C(F)(F)F)n1	-2.2%	-2.0%	-3.7%	10.5%	-3.7	-4.2%
O=C1C=C(c2cccc3c2sc2ccccc23)C[C@@H](c2ccc(F)cc2)C1	1.0%	-11.2%	13µM*	.	13.0	.
CCNc1ncc2nc(-c3cc(F)cc(F)c3)c(=O)n(Cc3ccc(F)cc3)c2n1	.	.	.	8.6%	.	-4.2%
CC1(C)CC(=O)C2=C(C1)Oc1nc3ccccc3cc1C2C(C#N)C#N (configuration not stated)	-11.2%	-91.3%	23.1µM*	3.16µM*	20.4	?
O=C(CN1C(=O)NC2(CCCCC2)C1=O)NCCc1ccc(Cl)cc1Cl	4.3%	-27.3%	-4.0%	.	-5.1	.
COc1ccc2nc(NC(C)=O)sc2c1	?	28.8%	?	1.7%	-20.3	-0.8%
O=C(Nc1cccc(Cl)c1)NC1(C(=O)NCc2cccs2)CCCCC1	8.5%	-0.7%	?	-32.7%	-12.1	-21.4%
COc1ccc(NC(=S)NC(=O)C2CCC2)cc1	?	?	?	8.91µM*	?	11.2µM*
COc1ccc(/C=C/C(=O)NC(=S)NCc2ccccc2)cc1OC	-3.8%	-11.3%	?	2.24µM*	-4.1	?
COc1cc(/C=N/NC(=S)NCCc2ccccc2)cc(OC)c1OC	0.9%	-64.1%	?	12.6µM*	-0.9	?
Cc1ccc(C2=[N+]([O-])C3(CCCCC/C3=N\NC(N)=S)N(O)C2(C)C)o1 (configuration not stated)	2.8%	.	5.3%	1.58µM*	.	2.24µM*
CSc1cccc(NC(=S)N(CCC(C)C)C2CCN(C(C)C)CC2)c1	11.3%	-31.2%	2.6%	12.6µM*	7.1	?
CC(=O)Nc1ccc(NS(=O)(=O)c2ccc(C)cc2)cc1[N+](=O)[O-]	-2.8%	-6.8%	-0.6%	-12.4%	14.0	-4.0%
C=CCOc1c(/C=N\NC(N)=O)cccc1OC	-2.5%	-1.9%	0.0%	5.5%	13.9	-2.1%
Cc1ccc(S(=O)(=O)NCC(=O)Nc2ccc(C(F)(F)F)cc2)cc1	-5.5%	-8.4%	-8.8%	-7.5%	3.6	-4.8%
C/C(=C\c1ccc(N)cc1)c1nc2ccccc2[nH]1	?	7.94µM*	?	-22.4%	5.2	1.7%
COc1ccc(/C=N/n2cnc3c(sc(=S)n3-c3ccccc3)c2=O)cc1	-1.2%	-15.7%	2.3%	12.3%	9.8	-11.5%
CCOC(=O)C1=C(Cc2ccc(C)cc2)C(=O)c2ccccc2C1=O	-9.4%	.	?	11.2µM*	.	?
COCCCNC(=S)Nc1cccc(SC)c1	-0.2%	0.0%	-15.8%	1.58µM*	1.6	11.2µM*
Fc1ccc(/C=N/Nc2nccnc2Cl)cc1	4.9%	10µM*	?	-5.2%	-1.9	1.2%
SMILES	p53 reactivation	BRCA1 expr act	ELG1 DNA repair	RORg inh	Giardia kill	VP16 counter
N/C(=N\OC(=O)c1ccccc1[N+](=O)[O-])c1ccccn1	?	5.01µM*	?	23.2%	-12.0	7.0%
O=C(N/N=C/c1ccc(O)cc1)c1cc(-c2ccccc2)nc2ccccc12	4.0%	-14.2%	-2.7%	-21.3%	-20.4	27.9%
CN1CCc2c(sc(NC(=O)c3ccc4ccccc4c3)c2C(N)=O)C1	0.7%	.	?	?	.	?
O=C(CCNS(=O)(=O)c1ccccc1C(F)(F)F)N1CCN(S(=O)(=O)c2cccc(F)c2)CC1	13.3%	-14.2%	-2.9%	.	?	.
COC(=O)NNC(=O)c1ccc(Cl)cc1Cl	12.8%	2.8%	4.1%	-6.7%	-8.2	-0.2%
CCOc1ccccc1C(=O)N[C@H](C(=O)OCc1cc([N+](=O)[O-])cc2c1OCOC2)C(C)C	10.4%	-77.7%	20.6µM*	18.9%	10.8	-20.2%
CCOc1ccc(N(CC(=O)NCc2ccccc2)S(C)(=O)=O)cc1	12.9%	76.8%	?	24.8%	2.7	17.8%
COC(=O)[C@H]1C[C@H]1[C@@H](NC(=O)c1cccnc1)c1ccccc1	.	14.3%	.	13.5%	?	15.7%
O=C(COc1ccc(Br)cc1Cl)NC(=O)Nc1ccc2c(c1)OCCO2	4.4%	11.2µM*	?	-8.9%	-19.6	7.8%
CC(C)(C)c1ccc(-n2ncc3c2CCCC3NC(=O)CCN2CCCC2=O)cc1 (configuration not stated)	-6.8%	-21.6%	-4.8%	3.55µM*	-8.0	0.891µM*
CCn1c(SCC(=O)Nc2ccccc2N2CCCCC2)nc2c1c(=O)n(C)c(=O)n2C	-14.4%	-7.6%	18.4µM*	19.1%	7.8	-13.8%
Cc1nn(C)c(C)c1CN(Cc1nc(-c2ccc(F)cc2F)oc1C)C1CC1	15.0%	-13.5%	?	0.2%	25.1	-7.5%
